Assay [1] is described as follows: NCI Yeast Anticancer Drug Screen. Data for the rad50 strain (AID 155).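 Also: 0% = growth of vehicle-only cultures of the same strain.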 The conditions noted are these: S. cerevisiae rad50 strain growth inhibition, active compounds read high. In outline:
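Compounds were tested on a yeast strain with an engineered DNA damage repair alteration; the reported value is growth inhibition normalised to vehicle treatment.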

A short description of assay [2]: NCI Yeast Anticancer Drug Screen. Data for the mec2-1 strain (AID 157). The conditions noted are these: S. cerevisiae mec2-1 strain, active compounds read high. In outline: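 mec2-1 yeast strain, carrying an alteration in DNA damage repair or cell cycle control, was exposed to compounds; growth inhibition was measured relative to vehicle-treated controls.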
The nature of assay [3]: NCI Yeast Anticancer Drug Screen. Data for the sgs1 mgt1 strain (AID 161).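 Also: 0% = growth of cultures given vehicle only.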 The note with it: S. cerevisiae sgs1 mgt1 strain, active compounds read high. An outline of the steps:
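Yeast cells carrying a defined DNA-repair defect were exposed to test compounds. Growth inhibition was measured relative to vehicle-treated controls.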

Assay [4] in a line: NCI Yeast Anticancer Drug Screen. Data for the cln2 rad14 strain (AID 165).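 Also: 0% = growth equal to vehicle treated cultures.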 The note with it: S. cerevisiae cln2 rad14 strain, active compounds read high. An outline of the steps:
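Yeast carrying cln2 and rad14 alterations (cell cycle control and DNA damage repair) were exposed to compounds. Growth inhibition was measured against vehicle-treated controls.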

The nature of assay [5]: NCI Yeast Anticancer Drug Screen. Data for the bub3 strain (AID 167). The note with it: S. cerevisiae bub3 mutant strain, active compounds read high. In outline:
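Growth of a checkpoint-deficient yeast mutant is measured after compound exposure. Values represent inhibition relative to vehicle.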

The nature of assay [6]: NCI Yeast Anticancer Drug Screen. Data for the mlh1 rad18 strain (AID 175). The conditions noted are these: S. cerevisiae mlh1 rad18 strain growth inhibition, active compounds read high. In outline: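 Growth inhibition of the yeast strain was measured after compound exposure and expressed relative to vehicle-treated controls. The strain carries defined defects in DNA damage repair.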

Where [7] appears, read: at 5.0 µM (retest, dose inferred, filed as 0.5).
The mark [8] stands for this setting: at 50.0 µM (retest, dose inferred, filed as 5.0).

From PubChem BioAssay (NCI) come the findings set out here.

Each structure is given as a SMILES string. This is part of a sample that, as a whole, favours compounds with a hit. Of some 79,000 tested, about 15% had one in any assay. A number with no mark means an inactive call. Active and inactive are the calls of the source. Rule as the data show it: active = growth inhibition above about 70%; inactive = the rest.

As for `c1ccc(N2CCN(c3ccccc3)C2Cc2c[nH]c3ccccc23)cc1`, the growth inhibition in assay [1] (setting [7]) was 30%; in assay [1] (setting [8]), 98% (active); in assay [1] (at 50.0 µM) it was 99.2% (active); in assay [2] (setting [7]) it was 19%; in assay [2] (setting [8]) it was 99% (active); in assay [2] (at 50.0 µM), 98.4% (active). In addition, the growth inhibition was 25% in assay [3] (setting [7]); 98% (active) in assay [3] (setting [8]); 99.4% (active) in assay [3] (at 50.0 µM); 17% in assay [4] (setting [7]); 99% (active) in assay [4] (setting [8]); 92.5% (active) in assay [4] (at 50.0 µM). Moreover, the growth inhibition is 61% in assay [5] (setting [7]); 98% (active) in assay [5] (setting [8]); 99.2% (active) in assay [5] (at 50.0 µM); 61% in assay [6] (setting [7]); 99% (active) in assay [6] (setting [8]); 98.9% (active) in assay [6] (at 50.0 µM).

For the compound `Oc1ccc2ccccc2c1.[Cu+2]`, the growth inhibition was 1% in assay [1] (setting [7]); 20% in assay [1] (setting [8]); 98% (active) in assay [1] (at 50.0 µM); -1% in assay [2] (setting [7]); 12% in assay [2] (setting [8]); 97.2% (active) in assay [2] (at 50.0 µM). The growth inhibition in assay [3] (setting [7]) was -2%; in assay [3] (setting [8]) it was 6%; in assay [3] (at 50.0 µM), 98.4% (active); in assay [4] (setting [7]) it was -4%; in assay [4] (setting [8]) it was 13%; in assay [4] (at 50.0 µM), 83.2% (active). Moreover, the growth inhibition in assay [5] (setting [7]) was 2%; in assay [5] (setting [8]), 8%; in assay [5] (at 50.0 µM) it was 94% (active); in assay [6] (setting [7]), 0%; in assay [6] (setting [8]), 33%; in assay [6] (at 50.0 µM), 98% (active).

In the case of `CSc1ccc(/C=C2\CN(C)C/C(=C\c3ccc(SC)cc3)C2=O)cc1`, the growth inhibition in assay [1] (setting [7]) was 43%; in assay [1] (setting [8]) it was 52%; in assay [1] (at 50.0 µM), 73.5% (active); in assay [2] (setting [7]), -7%; in assay [2] (setting [8]), 32%; in assay [2] (at 50.0 µM) it was 70% (active). For the same compound, the growth inhibition was 36% in assay [3] (setting [7]); 61% in assay [3] (setting [8]); 91.6% (active) in assay [3] (at 50.0 µM); 34% in assay [4] (setting [7]); 33% in assay [4] (setting [8]); 68.4% in assay [4] (at 50.0 µM). For the same compound, the growth inhibition in assay [5] (setting [7]) is 25%; in assay [5] (setting [8]) it was 45%; in assay [5] (at 50.0 µM), 44%; in assay [6] (setting [7]), 29%; in assay [6] (setting [8]) it was 15%; in assay [6] (at 50.0 µM), 82.8% (active).

Take `N#CC(C(=O)C(=O)Nc1ccc(Cl)c(Cl)c1)c1c(Cl)cccc1Cl` (stereo not given): the growth inhibition in assay [1] (setting [7]) is -1%; in assay [1] (setting [8]) it was 4%; in assay [1] (at 50.0 µM), 25.9%; in assay [2] (setting [7]), -2%; in assay [2] (setting [8]) it was -10%; in assay [2] (at 50.0 µM) it was 3.15%. Also, the growth inhibition in assay [3] (setting [7]) was -1%; in assay [3] (setting [8]) it was -1%; in assay [3] (at 50.0 µM) it was 2.95%; in assay [4] (setting [7]) it was 4%; in assay [4] (setting [8]), -4%; in assay [4] (at 50.0 µM), 43%. Further, the growth inhibition is -1% in assay [5] (setting [7]); -1% in assay [5] (setting [8]); -3.2% in assay [5] (at 50.0 µM); -2% in assay [6] (setting [7]); -5% in assay [6] (setting [8]); 31.4% in assay [6] (at 50.0 µM).

Take `CCCC#CCCOC(=O)c1cc([N+](=O)[O-])cc([N+](=O)[O-])c1`: the growth inhibition is 3% in assay [1] (setting [7]); 97% (active) in assay [1] (setting [8]); 99.2% (active) in assay [1] (at 50.0 µM); 5% in assay [2] (setting [7]); 99% (active) in assay [2] (setting [8]); 98.5% (active) in assay [2] (at 50.0 µM). Also, the growth inhibition was 12% in assay [3] (setting [7]); 99% (active) in assay [3] (setting [8]); 99.5% (active) in assay [3] (at 50.0 µM); -7% in assay [4] (setting [7]); 76% (active) in assay [4] (setting [8]); 98.9% (active) in assay [4] (at 50.0 µM). Moreover, the growth inhibition in assay [5] (setting [7]) was -11%; in assay [5] (setting [8]) it was 96% (active); in assay [5] (at 50.0 µM) it was 99.4% (active); in assay [6] (setting [7]), 5%; in assay [6] (setting [8]), 98% (active); in assay [6] (at 50.0 µM), 98.5% (active).

Take `CCn1c2ccccc2c2ccc(C3C(C(=O)OC)=C(C)NC(C)=C3C(=O)OC)cc21`: the growth inhibition in assay [1] (setting [7]) is -3%; in assay [1] (setting [8]), 8%; in assay [1] (at 50.0 µM) it was 79.4% (active); in assay [2] (setting [7]) it was -14%; in assay [2] (setting [8]), 14%; in assay [2] (at 50.0 µM), 76% (active). The growth inhibition in assay [3] (setting [7]) was -2%; in assay [3] (setting [8]) it was 9%; in assay [3] (at 50.0 µM) it was 80.8% (active); in assay [4] (setting [7]), -14%; in assay [4] (setting [8]), 26%; in assay [4] (at 50.0 µM), 83.2% (active). The growth inhibition in assay [5] (setting [7]) is -6%; in assay [5] (setting [8]) it was 15%; in assay [5] (at 50.0 µM), 85% (active); in assay [6] (setting [7]), 1%; in assay [6] (setting [8]), 8%; in assay [6] (at 50.0 µM) it was 85% (active).

For the compound `COc1ccc(C(=O)c2cc(Br)ccc2O)cc1`, the growth inhibition in assay [1] (setting [7]) was -3%; in assay [1] (setting [8]), 4%; in assay [1] (at 50.0 µM), 89.3% (active); in assay [2] (setting [7]), -6%; in assay [2] (setting [8]), 4%; in assay [2] (at 50.0 µM), 71.9% (active). Besides, the growth inhibition in assay [3] (setting [7]) is -1%; in assay [3] (setting [8]), 18%; in assay [3] (at 50.0 µM) it was 84% (active); in assay [4] (setting [7]), -20%; in assay [4] (setting [8]) it was -9%; in assay [4] (at 50.0 µM), 46%. For the same compound, the growth inhibition in assay [5] (setting [7]) was 3%; in assay [5] (setting [8]) it was 11%; in assay [5] (at 50.0 µM), 94.5% (active); in assay [6] (setting [7]) it was -1%; in assay [6] (setting [8]), -2%; in assay [6] (at 50.0 µM), 90.1% (active).

As to `CCC(=O)OC1=C(Br)C(=O)c2ccccc2C1=O`, the growth inhibition in assay [1] (setting [7]) was 14%; in assay [1] (setting [8]), 85% (active); in assay [1] (at 50.0 µM), 89.6% (active); in assay [2] (setting [7]), 17%; in assay [2] (setting [8]), 94% (active); in assay [2] (at 50.0 µM), 57.4%. Also, the growth inhibition in assay [3] (setting [7]) was 25%; in assay [3] (setting [8]) it was 68%; in assay [3] (at 50.0 µM) it was 80.3% (active); in assay [4] (setting [7]), 4%; in assay [4] (setting [8]), 68%; in assay [4] (at 50.0 µM) it was 1.15%. Further, the growth inhibition in assay [5] (setting [7]) was 18%; in assay [5] (setting [8]), 96% (active); in assay [5] (at 50.0 µM), 18.9%; in assay [6] (setting [7]), 38%; in assay [6] (setting [8]), 85% (active); in assay [6] (at 50.0 µM), 76.6% (active).

Regarding `O=C(Nc1ccc(C(=O)Nc2ccc3c(O)cc(S(=O)(=O)O)cc3c2)cc1)c1ccccc1`, the growth inhibition in assay [1] (setting [7]) is 0%; in assay [1] (setting [8]), -2%; in assay [1] (at 50.0 µM), 25.8%; in assay [2] (setting [7]), 2%; in assay [2] (setting [8]), 34%; in assay [2] (at 50.0 µM) it was -5.7%. Moreover, the growth inhibition in assay [3] (setting [7]) is 2%; in assay [3] (setting [8]), 21%; in assay [3] (at 50.0 µM), 25.8%; in assay [4] (setting [7]), 1%; in assay [4] (setting [8]) it was -13%; in assay [4] (at 50.0 µM) it was 1.4%. The growth inhibition in assay [5] (setting [7]) is 0%; in assay [5] (setting [8]), -6%; in assay [5] (at 50.0 µM) it was 1.15%; in assay [6] (setting [7]), 19%; in assay [6] (setting [8]), 6%; in assay [6] (at 50.0 µM), 47%.

Regarding `N#C/C(=C\NC(=S)Nc1cc(Cl)ccc1Cl)c1nc2ccccc2s1`, the growth inhibition was 21% in assay [1] (setting [7]); 25% in assay [1] (setting [8]); 34.2% in assay [1] (at 50.0 µM); 7% in assay [2] (setting [7]); 21% in assay [2] (setting [8]); 15.1% in assay [2] (at 50.0 µM). Besides, the growth inhibition in assay [3] (setting [7]) is 2%; in assay [3] (setting [8]), 4%; in assay [3] (at 50.0 µM), 10.1%; in assay [4] (setting [7]), 20%; in assay [4] (setting [8]), 29%; in assay [4] (at 50.0 µM), 39.6%. In addition, the growth inhibition is 7% in assay [5] (setting [7]); 19% in assay [5] (setting [8]); 37.4% in assay [5] (at 50.0 µM); 21% in assay [6] (setting [7]); 12% in assay [6] (setting [8]); 27.1% in assay [6] (at 50.0 µM).
